Source: PubChem
Rows were chosen to be rich in hits. Some 13% of all compounds tested hit in one or more screens of this group.
Pf growth 48h = P. falciparum growth inhibition at 48 hours (one generation) | hit rate 5.9% among 310,000 | AID 504832 | P. falciparum luciferase growth in erythrocytes, 48 h | Potency, µM (doses to about 28.7 µM), without a hit: at the top dose activity change, negative = inhibition, most hits filed as inhibitors; note: potency is the fitted concentration of half-maximal effect
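A one-generation exposure of luciferase-tagged malaria parasites in RPMI 1640/Albumax erythrocyte culture, 37 C and 5% CO2. Inhibition is inferred from decreased luminescence after adding detection reagent.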
Pf growth 96h = P. falciparum growth inhibition at 96 hours | Potency, µM (series often up to 28.7 µM), without a hit: at the top dose activity change, negative = inhibition, usual class: inhibitors | P. falciparum luciferase reporter growth, 96 h | AID 504834 | hit rate 6.9% among 320,000; note: potency is the fitted concentration of half-maximal effect
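Delayed-death screen, second-generation endpoint: infected erythrocytes, 2% hematocrit, 0.05% parasitemia final; 96 hours at 37 C, 5% CO2; luciferase detection reagent; luminescence decrease equals reduced growth.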
HCMV inh = inhibitors of human cytomegalovirus; hit rate 4.5% among 410,000; activity change, negative = inhibition, % at 57.5 µM; HFF cells, HCMV-luciferase reporter, 72 h; active compounds read low; in the data active = activity change below about -60%; inconclusive = no clear call, values can overlap the other calls; inactive = above about -39%
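After 16 h attachment at 37C, HFF cells received test compound and HCMV-luciferase (1 PFU/cell); reporter luminescence read 72 h later, data normalized against buffer-only and known inhibitor Salinomycin.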
HCV inhibitor = inhibitors of hepatitis C virus infection; Huh7.5.1 HCVcc-Cre infection, luciferase reporter, 44 h; Potency, µM (doses to about 41.8 µM), inactives show at the top dose activity change, negative = inhibition, usual class: inhibitors; hit rate 3.4% among 340,000; note: potency is the fitted concentration of half-maximal effect
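Seed cells (1,000/well) for 4 h; treat with compound and infect with HCVcc-Cre, moi about 0.5. Incubate 44 h, then detect luciferase activity.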
Starred values were filed as active, the others as inactive; i = inactive; ? = inconclusive; nt = no result given; [ ] = dose if it differs, or a comment. Unless noted, calls come from the whole dose curve; as a rule, active = well fitted inhibition curve with a large enough effect; inconclusive = small, poorly fitted or top-dose-only effect, or another doubt; inactive = no such curve, though single readings can be large or run the other way. % is set by controls: 0 for no effect and ±100 for the full control effect.

SMILES | Pf growth 48h | Pf growth 96h | HCMV inh | HCV inhibitor
COc1ccccc1NC(=O)N1CC(=O)N2[C@H](CO)[C@@H](c3ccc(Br)cc3)[C@H]2C1 | nt | nt | 3.4 | nt
Cc1cccc(C)c1NC(=O)CN1C(=O)S/C(=C\c2cccn2-c2cccc(C(=O)O)c2)C1=O | 24.3% | 70.1% | -73.1* | 1.7%
CCCC(=O)Nc1ccc(C(=O)/C=C/c2ccc(SC)cc2)cc1 | ? | ? | 5.2 | 11.2µM*
O=C(Nc1nc2ccccc2s1)c1cc(-c2ccccc2)nn1-c1ccccc1 | 32.5% | ? | -74.8* | ?
CN1C(=O)c2[nH]nc(-c3ccc(F)cc3)c2C1c1cccc(O)c1 (stereo unspecified) | nt | nt | 12.7 | nt
CCOC(=O)C1CCN(CC(=O)Nc2cc(C)c3c(=O)oc4ccccc4c3n2)CC1 | nt | nt | 10.8 | nt
C=Cn1cc[n+](CC(=O)c2ccc(C)cc2)c1 | -29.0% | 15.1% | -68.4* | 4.8%
COc1ccc(Cc2nnc(N/N=C/c3ccc(O)cc3O)[nH]c2=O)cc1OC | 4.15µM* | ? | 9.9 | ?
COC(=O)C(C(=O)OC)c1ccccc1CNS(=O)(=O)c1ccc(C)cc1 | nt | nt | -12.6 | nt
COc1ccc(N2Cc3ccccc3C2=NC(=O)c2cncc(Br)c2)cc1 | i | 276.6% | -81.4* | 2.5%
CCCCCNC(=O)C(c1cccc2ccccc12)n1c(=O)c(-c2cc3ccccc3[nH]2)nc2ccccc21 (stereo unspecified) | nt | nt | 15.4 | nt
COc1ccc(-n2c(O)c(C(C)=NCCCn3ccnc3)c(=O)[nH]c2=O)cc1 | 95.3% | 86.6% | -65.8* | -2.3%
CCCCn1c(=N)c(S(=O)(=O)c2ccc(Cl)cc2)cc2c(=O)n3cccc(C)c3nc21 | nt | nt | 2.1 | nt
COc1cccc(NC(=O)CSc2c(C)cnc3c2c(=O)n(C)c(=O)n3C)c1 | nt | nt | -14.2 | nt
Cc1cc(C(=O)COc2ccc(C#N)cc2)c(C)n1-c1ccc2c(c1)OCO2 | ? | ? | -65.7* | -19.8%
CCOc1ccc(C2c3c(oc4ccccc4c3=O)C(=O)N2Cc2ccc3c(c2)OCO3)cc1 (stereo unspecified) | nt | nt | 10.8 | nt
CCNC(=S)Nc1ccc(-c2nc3ccccc3[nH]2)cc1 | 117.7% | ? | 42.7 | -12.6%
Cc1cc(F)ccc1S(=O)(=O)NCC(c1ccco1)S(=O)(=O)c1cccs1 (stereo unspecified) | nt | nt | -19.0 | nt
O=C(O)C(Cc1ccccc1)N1C(=O)/C(=C/c2cccs2)SC1=S (stereo unspecified) | 4.0% | 10.4µM* | -19.8 | 10.3%
CCOC(=O)c1sc(N2C(=O)c3oc4cc(C)c(C)cc4c(=O)c3C2c2ccc(C)cc2)nc1C (stereo unspecified) | nt | nt | -111.2* | nt
C/C(=N\NS(=O)(=O)c1ccc([N+](=O)[O-])cc1)c1ccc2c(c1)OCO2 | 40.3% | 5.86µM* | 15.9 | 22.6%
CCOc1ccc(NS(=O)(=O)c2ccc(N)cc2)cc1 | -1.2% | nt | 43.7 | 5.1%
CC(C)(C)c1ccc(C(=O)NC(=S)Nc2nc3c(s2)CCCC3)cc1 | 135.6% | 86.4% | -76.0* | ?
O=C(CNC(=O)c1ccco1)N=Nc1c(O)n(CCc2ccccc2)c2ccccc12 | 6.7% | 6.0% | -84.0* | ?
CC1(C)CC(=O)C(C2C3=C(CC(C)(C)CC3=O)Oc3ccccc32)C(=O)C1 (stereo unspecified) | -8.7% | 1.3% | -0.4 | 14.0%
SMILES | Pf growth 48h | Pf growth 96h | HCMV inh | HCV inhibitor
CCOC(=O)N1CCC(NC(=O)C2CCCN(Cc3nc(-c4ccc(CC)cc4)oc3C)C2)CC1 (stereo unspecified) | ? | -3.8% | -86.9* | 2.51µM*
CNC(=O)c1cnc(-c2ccccc2)nc1-c1ccccc1 | 9.5% | 33.2% | -30.8 | 16.1%
COc1ccc(N2CCN(CCCNC(=O)c3ccc4nc(Cc5ccccc5)oc4c3)CC2)cc1 | nt | nt | -60.4* | nt
COc1ccc(-c2cc(=O)oc3cc(OCc4nn[nH]n4)ccc23)cc1 | 37.2% | 4.65µM* | -14.1 | 2.9%
CC1(C)CC(=O)C2=C(C1)Oc1nc3ccccc3cc1C2C(C#N)C#N (stereo unspecified) | 0.657µM* | -1.0% | 121.8 | ?
Cc1cc[n+](CC[n+]2ccc(C)cc2)cc1 | -7.2% | 13.3% | -21.2 | 19.9%
C=CCc1cccc(/C=N/NC(=O)c2ccccc2Br)c1O | ? | ? | -99.1* | 14.1µM*
O=C(CC12CC3CC(CC(C3)C1)C2)N1CCN(S(=O)(=O)c2cccs2)CC1 | ? | 13.1µM* | -17.7 | 4.0%
O=C(Nc1cc(Cl)cc2c1-c1ccc(Cl)cc1C2O)C(Cl)Cl (stereo unspecified) | nt | nt | -14.6 | 11.2µM*
Cc1ccc(S(=O)(=O)N2CCN(C(=O)COC(=O)COc3ccc(Br)cc3)CC2)c(C)c1 | nt | nt | -4.2 | 0.5%
Cn1ccc2cc(S(=O)(=O)N3CCN(C(=O)Nc4ccccc4F)CC3)ccc21 | nt | nt | 6.0 | nt
COc1ccc(NC(=O)c2cc(=O)c3cc(C)cc(C)c3o2)cc1 | nt | nt | -6.6 | nt
CCOC(=O)c1cc(C)n(Cc2cccc(OC)c2OC)c1C | ? | 2.33µM* | -31.3 | ?
CC(=O)N1c2ccc(S(=O)(=O)NCC3CCC(C(=O)Nc4cccc(C)n4)CC3)cc2CC1C (stereo unspecified) | ? | ? | -71.2* | ?
CCc1ccc(N=C2NC(=O)/C(=C/c3cc(OC)c(OC)c(OC)c3)S2)cc1 | -3.1% | ? | -37.5 | ?
Cc1ccc(C(CNS(=O)(=O)c2ccc(Br)cc2)N2CCN(C)CC2)cc1 (stereo unspecified) | ? | ? | -30.0 | 8.91µM*
OCCNCCCOc1ccc(Cl)cc1Br | ? | ? | 19.9 | -13.2%
COc1ccc2[nH]cc(CCN=C(NC(=O)c3ccccc3OC)Nc3nc(C)cc(C)n3)c2c1 | nt | nt | -95.8* | nt
CC(NC(=O)c1ccc(Cl)cc1)C(=O)NC1=NCCS1 (stereo unspecified) | 17.4% | 65.8% | -11.5 | 13.6%
O=C(COc1ccccc1[N+](=O)[O-])N1CCC(Cc2ccccc2)CC1 | 6.6% | -25.0% | -20.8 | 7.2%
CCC(C(=O)NCCc1ccc(OC)c(OC)c1)n1nc(C)c2sc3ccccc3c2c1=O (stereo unspecified) | nt | nt | -9.5 | nt
COc1ccccc1C/C(N)=N/OC(=O)COc1cccc(C)c1 | 0.9% | 0.3% | -25.0 | 7.6%
COc1cc([N+](=O)[O-])ccc1NC(=O)C[n+]1cccc(C)c1 | -26.4% | ? | 48.0 | ?
Cc1cc2oc(=O)cc(CN3CCN(C/C=C/c4ccccc4)CC3)c2cc1O | 2.94µM* | nt | -20.4 | nt
C=CCOC(=O)C1=C(C)NC(SCC(=O)N(CC)CC)=C(C#N)C1c1ccccc1 (stereo unspecified) | ? | 73.2% | -32.3 | ?
